The values below come from publication PMC7819943, “Rice protein-binding microarrays: a tool to detect cis-acting elements near promoter regions in rice”.

The full ranking holds about 35,000 sequences; the median of “fluorescence intensity (a.u.)” is about 10,000, and the highest 2% start at about 52,000. The entries come from a sample that favours the highest values as a whole.

The target in the test is T1, OsWOX13 (Oryza sativa, UniProt Q5QMM3 1-267).
T1 sequence: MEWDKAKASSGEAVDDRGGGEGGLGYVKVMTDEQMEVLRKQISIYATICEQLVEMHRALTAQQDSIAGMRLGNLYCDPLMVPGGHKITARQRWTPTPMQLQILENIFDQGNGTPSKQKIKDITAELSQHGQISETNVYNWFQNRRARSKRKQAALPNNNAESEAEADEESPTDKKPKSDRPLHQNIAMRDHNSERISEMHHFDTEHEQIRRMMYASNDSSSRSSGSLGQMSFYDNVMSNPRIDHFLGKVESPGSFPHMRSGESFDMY
In words: protein-binding microarray (RPBM); PBS, 2% BSA, 51.3 ng/ul salmon testes DNA, 50 uM zinc acetate, 200 nM TF, 25 C, 1 h; high values mean tight binding. The following applies: protein: recombinant; tags: N-terminal polyhistidine and DsRed monomer fusion (pET32a); label: CyDye5-dUTP incorporated in the synthesized complementary strand; 3' TTTTT single-stranded linker to array surface; dsDNA, one strand shown. The gist of the method: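 The binding signal for each feature is its fluorescence intensity in arbitrary units. An Axon 4000B scanner was used to read a custom Agilent array that had been made double-stranded with Cy5-dUTP primer extension, blocked with 2% BSA, incubated at 25 °C for 1 h with 200 nM protein in PBS, 2% BSA, salmon testes DNA and 50 µM zinc acetate, and washed. The protein was an N-terminal polyhistidine–DsRed transcription factor fusion from E. coli BL21-CodonPlus, purified on Ni–NTA.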
As for “TATGATTCTTTTCTAAAAGATTGATACGACATATCAATATCGGAGTCACCTAGTGCAG”, the binding signal was 5300 fluorescence intensity (a.u.).

For the sequence “TTGTGAAATGTTGATGAGGCTGATTGAGCGAGAAGCAGTGCGGAGTCACCTAGTGCAG”, the binding signal was 20000 fluorescence intensity (a.u.).

For the sequence “TCATTAATGATCTAATCACCAACTAAACTCCCTATCAATTCGGAGTCACCTAGTGCAG”, the binding signal is 18200 fluorescence intensity (a.u.).

As for “AACCGAAAATTATTATTTTAATCGGCGTGGTGTCCACTGGCGGAGTCACCTAGTGCAG”, the binding signal is 4880 fluorescence intensity (a.u.).

Consider “TGCATTGATTTGGTATAATTGACCATGCTTTGCGATGCAACGGAGTCACCTAGTGCAG”, for which the binding signal was 57700 fluorescence intensity (a.u.).

As for “ACTTTTCAGTTACATCATCTCTAATTTCAATTGAAATCCACGGAGTCACCTAGTGCAG”, the binding signal was 7120 fluorescence intensity (a.u.).

Take “CTCTGATAGATTGCGACCTTCTTGTTGTTTAACAACGTTACGGAGTCACCTAGTGCAG”: the binding signal is 54000 fluorescence intensity (a.u.).

As to “CGTTGATTATTGCGATCGAAACCGTCTCATATAATTTTGCCGGAGTCACCTAGTGCAG”, the binding signal was 52500 fluorescence intensity (a.u.).

Turning to “TTTGACAAATTTGACAACTCCTCTAGCTCCCACTGCTACTCGGAGTCACCTAGTGCAG”, the binding signal was 38200 fluorescence intensity (a.u.).

For “TAAGTTAAATAACTATTAATTGTGGCCTGTGCTCAGCCTTCGGAGTCACCTAGTGCAG”, the binding signal was 9070 fluorescence intensity (a.u.).

Consider “CCAAACAATTTCAGTTTCATCTAAATTGGAGTGGAGCTGGCGGAGTCACCTAGTGCAG”, for which the binding signal was 11400 fluorescence intensity (a.u.).

In the case of “ATTAATTAAGTTACTGTGTTACTCCTAGCTACTCCTCCGTCGGAGTCACCTAGTGCAG”, the binding signal was 22600 fluorescence intensity (a.u.).

“ATGTTCTTAGATTGATTAAGATTGTCAATTGATTACTCCACGGAGTCACCTAGTGCAG”: the binding signal is 60500 fluorescence intensity (a.u.).

For the sequence “GATTAGATTGATCATTGATCGATCAGTGCCATTAATTGAGCGGAGTCACCTAGTGCAG”, the binding signal is 30900 fluorescence intensity (a.u.).

As for “GCCAACCTTATAGCTAATTATTATATATATTGACTTTAAGCGGAGTCACCTAGTGCAG”, the binding signal was 4860 fluorescence intensity (a.u.).

For the sequence “GGTTGGATGGTTGGATTTGATGTGGATTTGAATTGTTATGCGGAGTCACCTAGTGCAG”, the binding signal was 7890 fluorescence intensity (a.u.).

In the case of “AGCTAAATTGATTCGTGCACCCAAGTCAACAAGAAAACGTCGGAGTCACCTAGTGCAG”, the binding signal is 38900 fluorescence intensity (a.u.).

On to “TCCAGGTGATGGTAATGATATTGACATGCCCTCATCTAGTCGGAGTCACCTAGTGCAG”, for which the binding signal is 3770 fluorescence intensity (a.u.).

“ATTACTTATCTGATTTACGATCCGACTTAACCACTGTATTCGGAGTCACCTAGTGCAG”: the binding signal was 4150 fluorescence intensity (a.u.).

For “CCAACTAATCATGCTTAGTTAGCAATTAAGCCATAAACAACGGAGTCACCTAGTGCAG”, the binding signal is 9180 fluorescence intensity (a.u.).

Regarding “GTTTTGATAAATTGATTTAAAACGCTTTATAAGAAGTGTCCGGAGTCACCTAGTGCAG”, the binding signal was 43800 fluorescence intensity (a.u.).

Take “TTATCAATCTACATCGTTATAATTTAGTTCCACCGTAATTCGGAGTCACCTAGTGCAG”: the binding signal was 19800 fluorescence intensity (a.u.).

In the case of “AGGCACGGATTGATGCATTAATTTGGTTGCAATGTAGATGCGGAGTCACCTAGTGCAG”, the binding signal is 37500 fluorescence intensity (a.u.).

On to “GGCAATCAATCAACCAATCACCAGCTTACAATTCGGCCACCGGAGTCACCTAGTGCAG”, for which the binding signal is 59300 fluorescence intensity (a.u.).

“CCCTCGCCTGGGCCGATCCCCATACATCCCGCGAGCGCGACGGAGTCACCTAGTGCAG”: the binding signal is 3440 fluorescence intensity (a.u.).

On to “TGATTTGGCTGATTAGATGCAATTTAGTCCTGCCACTGTGCGGAGTCACCTAGTGCAG”, for which the binding signal is 16900 fluorescence intensity (a.u.).

With “GGTTGCTGATTGTATCCTTTACTACTAGATCTTGACTGAGCGGAGTCACCTAGTGCAG”, the binding signal was 16300 fluorescence intensity (a.u.).

Turning to “TAGGCCCACTAATTAGGCCCATCCAACACGCCGTCCGACGCGGAGTCACCTAGTGCAG”, the binding signal is 4020 fluorescence intensity (a.u.).

In the case of “CTTAATAACTTTCTCGGATTTAATGTGTGACTCACCATTCCGGAGTCACCTAGTGCAG”, the binding signal is 3340 fluorescence intensity (a.u.).

In the case of “ATTAATTAATTAACCTCTAACATTTAACTAATGCAGGTAACGGAGTCACCTAGTGCAG”, the binding signal is 56900 fluorescence intensity (a.u.).

Turning to “ATTTATTAATATTAATATTATTGTGGGAAATTTTAGAATGCGGAGTCACCTAGTGCAG”, the binding signal was 3460 fluorescence intensity (a.u.).

As for “TCTCATACAATCAACAACCTTAAACACATCAGCTCTAGTACGGAGTCACCTAGTGCAG”, the binding signal is 4160 fluorescence intensity (a.u.).

As for “ATTGATCAATCGATCAATCCCTCCTTCCCCATCCAATCCTCGGAGTCACCTAGTGCAG”, the binding signal was 4160 fluorescence intensity (a.u.).

For “TACAATTGATTATGTAAAGTTTGTGTCTTGTACTAGAGGGCGGAGTCACCTAGTGCAG”, the binding signal is 43900 fluorescence intensity (a.u.).

Take “AATACAATTAATTACAGTTAATTAAATGATAGAAAGAGTTCGGAGTCACCTAGTGCAG”: the binding signal is 55400 fluorescence intensity (a.u.).

As for “TGATTCAAATGATTGAAGCTTTCCAAAACCTATGAAATTCCGGAGTCACCTAGTGCAG”, the binding signal is 17700 fluorescence intensity (a.u.).

Regarding “TATCATCAATCCGCTAATTAACTGACAACGCATATTGGAGCGGAGTCACCTAGTGCAG”, the binding signal was 29400 fluorescence intensity (a.u.).

Consider “AATAACTAATTGCATAGATTGTGACTAATTTGCGATGCGACGGAGTCACCTAGTGCAG”, for which the binding signal was 55200 fluorescence intensity (a.u.).

Regarding “ACAAAGTAATTGATTTCTTGTGTGAGGCCTTGTTTAGATCCGGAGTCACCTAGTGCAG”, the binding signal is 53400 fluorescence intensity (a.u.).

Take “TACTCTTAGATTGAACAGGCTTCTGGCTCAAAACTTTTGACGGAGTCACCTAGTGCAG”: the binding signal was 8550 fluorescence intensity (a.u.).

Consider “ATAAATAAATACTCTAATTGCAAGCAACCAACGTCCCAACCGGAGTCACCTAGTGCAG”, for which the binding signal is 5780 fluorescence intensity (a.u.).

Take “AGAGATTATTGAATATTGTTGCGATGACTTATAATCTTATCGGAGTCACCTAGTGCAG”: the binding signal is 5070 fluorescence intensity (a.u.).

For “TGTTTTCCTAAGTGATTGGTGGGAAACCTCGTAGGATAAGCGGAGTCACCTAGTGCAG”, the binding signal is 9180 fluorescence intensity (a.u.).

In the case of “ATTGATTTTATTAAGTAACTGTGTGCTAATTAATTGTTCACGGAGTCACCTAGTGCAG”, the binding signal was 28300 fluorescence intensity (a.u.).

With “AAAATATCAATTGGCCATAATCATTGTAAGCACTATACAGCGGAGTCACCTAGTGCAG”, the binding signal is 7780 fluorescence intensity (a.u.).
